The results in this text go back to article PMC4336329 (PLoS ONE, 2015).

SMILES strings stand for the structures. Hit rate of the full screen: of about 310,000 compounds, about 14,000 (4.5%) showed an effect of 50% or more. The effect is printed as a negative number. Many of the other results were omitted from the sample, so strong results are more common in it than they were.
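Note: peak tail current of the secondary pulse compared with the same well before compound.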

Sequence of human ether-à-go-go-related gene (hERG) potassium channel (Q12809 whole entry, looked up): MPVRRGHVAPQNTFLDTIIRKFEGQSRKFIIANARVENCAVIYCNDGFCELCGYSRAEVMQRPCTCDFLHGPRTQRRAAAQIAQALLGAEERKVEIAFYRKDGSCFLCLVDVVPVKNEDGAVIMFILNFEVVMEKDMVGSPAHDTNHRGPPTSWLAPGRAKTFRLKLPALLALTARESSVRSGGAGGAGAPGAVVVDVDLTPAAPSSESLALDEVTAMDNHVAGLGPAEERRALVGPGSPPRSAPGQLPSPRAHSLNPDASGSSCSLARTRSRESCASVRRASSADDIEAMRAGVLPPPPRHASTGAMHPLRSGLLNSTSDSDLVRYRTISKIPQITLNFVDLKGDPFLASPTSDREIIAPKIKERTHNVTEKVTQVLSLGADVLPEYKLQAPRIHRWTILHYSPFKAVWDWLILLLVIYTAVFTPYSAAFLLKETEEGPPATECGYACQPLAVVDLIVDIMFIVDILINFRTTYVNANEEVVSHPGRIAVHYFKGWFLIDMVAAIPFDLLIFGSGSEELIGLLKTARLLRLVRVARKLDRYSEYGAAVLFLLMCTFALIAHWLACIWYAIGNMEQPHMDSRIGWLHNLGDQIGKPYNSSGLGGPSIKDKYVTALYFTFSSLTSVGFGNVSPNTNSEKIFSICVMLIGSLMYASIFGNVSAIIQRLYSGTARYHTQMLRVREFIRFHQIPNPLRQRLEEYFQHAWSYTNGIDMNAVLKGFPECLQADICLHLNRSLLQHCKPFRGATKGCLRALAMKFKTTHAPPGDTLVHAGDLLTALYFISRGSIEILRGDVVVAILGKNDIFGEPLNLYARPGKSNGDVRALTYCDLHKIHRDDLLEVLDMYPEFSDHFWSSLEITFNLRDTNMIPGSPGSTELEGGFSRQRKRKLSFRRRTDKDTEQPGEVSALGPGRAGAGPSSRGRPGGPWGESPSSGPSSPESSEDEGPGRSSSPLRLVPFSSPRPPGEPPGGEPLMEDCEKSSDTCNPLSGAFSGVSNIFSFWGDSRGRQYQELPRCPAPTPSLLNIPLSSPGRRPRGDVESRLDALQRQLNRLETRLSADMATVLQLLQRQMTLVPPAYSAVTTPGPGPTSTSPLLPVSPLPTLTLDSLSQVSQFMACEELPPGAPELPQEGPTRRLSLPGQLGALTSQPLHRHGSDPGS

This experiment addresses human ether-à-go-go-related gene (hERG) potassium channel (human, UniProt Q12809). Nature of the experiment: primary screen, population patch clamp on CHO cells stably expressing hERG; higher = less effect of the substance.
For `CC1CC(C)CN(C(=O)c2ccc3nc[nH]c3c2)C1` (centres unmarked), the “hERG current change (%, negative = inhibition) at 10uM” value was 4.05%.

On to `CCCCCCCNC(=O)C1(CC2CC(c3ccccc3)=NO2)CCN(C(=O)c2ccccc2)CC1` (centres unmarked), for which the “hERG current change (%, negative = inhibition) at 10uM” value was -70.9%.

Consider `CCOc1cc(/C=C2\SC(=N)N(c3nonc3N)C2=O)ccc1OCC(N)=O`, for which the “hERG current change (%, negative = inhibition) at 10uM” value is listed as 7.01%.

For the compound `CCN(Cc1ccccc1)C(=O)c1c(-c2ccccc2Cl)noc1C`, the “hERG current change (%, negative = inhibition) at 10uM” value is recorded as -9.34%.

Regarding `O=C(C1CCCN(S(=O)(=O)c2ccc(Br)s2)C1)N1CCCCCC1` (centres unmarked), the “hERG current change (%, negative = inhibition) at 10uM” value was -11.8%.

Regarding `COc1ccc(Oc2coc3cc(OC(=O)N4CCOCC4)ccc3c2=O)cc1`, the “hERG current change (%, negative = inhibition) at 10uM” value was -25.3%.

On to `CCN(CCCNC(=O)CSc1cc(=O)n(C)c2cc(Cl)ccc12)Cc1ccccc1`, for which the “hERG current change (%, negative = inhibition) at 10uM” value is recorded as -58.8%.

As for `COc1ccc(Cl)cc1C(=O)NCCCN1CCOCC1`, the “hERG current change (%, negative = inhibition) at 10uM” value is reported as 9.16%.

As for `Cc1ccc2[nH]c(=O)c(CN(Cc3ccco3)C(=O)CN3CCCC(C)C3)cc2c1` (centres unmarked), the “hERG current change (%, negative = inhibition) at 10uM” value is recorded as -57%.

On to `Br.N=c1n(CC(=O)c2cccs2)c2ccccc2n1Cc1ccccc1`, for which the “hERG current change (%, negative = inhibition) at 10uM” value worked out at -48%.

On to `Cc1ccccc1CN1C(=O)c2ccccc2Sc2ccc(C(=O)NCCCN3CCOCC3)cc21`, for which the “hERG current change (%, negative = inhibition) at 10uM” value is reported as -62.9%.

Take `Cc1cc(C)nc(-n2nc(C)cc2NC(=O)CN2CCCC2)n1`: the “hERG current change (%, negative = inhibition) at 10uM” value is -34.1%.

In the case of `CC(C)(C)NC(=O)Cn1nnc(-c2ccccc2Cl)n1`, the “hERG current change (%, negative = inhibition) at 10uM” value is listed as 6.43%.

On to `CC1CCC(C(C)C)C(OC(=O)Cn2c(-c3ccc(Br)cc3)[n+](C)c3ccccc32)C1.[Cl-]` (centres unmarked), for which the “hERG current change (%, negative = inhibition) at 10uM” value is -78.3%.

Turning to `COc1ccc(CC(=O)Nc2c(C(=O)N3CCN(c4ncccn4)CC3)oc3ccccc23)cc1OC`, the “hERG current change (%, negative = inhibition) at 10uM” value was -46.8%.

`OCCC1CN(Cc2c(O)ccc3ccccc23)CCN1CCc1ccccc1` (centres unmarked): the “hERG current change (%, negative = inhibition) at 10uM” value amounted to -27.1%.

With `COc1ccc(CNC(=O)c2cccc(NC(=O)c3ccccc3)c2)cc1`, the “hERG current change (%, negative = inhibition) at 10uM” value was -71.5%.

Take `CCCCN(CC)CCCNC(=O)c1cc2c(-c3ccc(OC)c(OC)c3)nn(C)c2s1`: the “hERG current change (%, negative = inhibition) at 10uM” value is reported as -7.25%.

As for `O=C(c1ccc2n[nH]nc2c1)N1CCN(c2ccc(C(F)(F)F)cn2)CC1`, the “hERG current change (%, negative = inhibition) at 10uM” value is -26.7%.

`O=C1CCN(CCc2ccccc2)CCN1CCO`: the “hERG current change (%, negative = inhibition) at 10uM” value is -4.16%.

`Cc1cc(C)cc(NC(=O)[C@H](NC(=O)[C@@H]2Cc3ccccc3CN2)c2ccccc2)c1`: the “hERG current change (%, negative = inhibition) at 10uM” value is given as -0.0454%.

Take `O=C(Nc1nnc(-c2ccccc2Cl)s1)C1CCN(S(=O)(=O)c2ccc(Cl)cc2)CC1`: the “hERG current change (%, negative = inhibition) at 10uM” value is on record as 28.1%.

For `O=C(O)C(=O)O.O=C(c1cccc(F)c1)N1CCN(Cc2cccc(Br)c2)CC1`, the “hERG current change (%, negative = inhibition) at 10uM” value is reported as -48.6%.

As for `O=C(/C=C/c1ccccc1Cl)Nc1ccc(-c2nnc3n2CCCCC3)cc1`, the “hERG current change (%, negative = inhibition) at 10uM” value is reported as -6.47%.

Consider `CC1(C)Cc2cccc(OCC(=O)Nc3ccccc3N3CCOCC3)c2O1`, for which the “hERG current change (%, negative = inhibition) at 10uM” value was -10.8%.

Regarding `O=C(Nc1ccc(N2CCN(C(=O)c3ccco3)CC2)c(Cl)c1)c1c(F)c(F)c(F)c(F)c1F`, the “hERG current change (%, negative = inhibition) at 10uM” value was -32.1%.

Regarding `CCN(CC)CCCNC(=O)CCn1nc(-c2ccccc2)ccc1=O`, the “hERG current change (%, negative = inhibition) at 10uM” value was -56.8%.

As for `C/C(=N\Nc1nncc2ccccc12)c1ccc(OCC(=O)N(C)C)cc1`, the “hERG current change (%, negative = inhibition) at 10uM” value is given as 8.27%.

On to `CCN(CC(=O)Nc1ccccc1OC)C(=O)c1cc(-c2ccccc2)nn1-c1ccccc1`, for which the “hERG current change (%, negative = inhibition) at 10uM” value is given as -36.9%.

Regarding `COc1ccccc1CNC(=O)CCc1nc2ccccc2c(=O)[nH]1`, the “hERG current change (%, negative = inhibition) at 10uM” value is recorded as -1.26%.

`COc1ccc(/C=C/C(=O)OCC(=O)Nc2cc(C(N)=O)cc(C(N)=O)c2)cc1`: the “hERG current change (%, negative = inhibition) at 10uM” value was 18.2%.

`Cc1cn2nc(N)c3ccccc3c2n1`: the “hERG current change (%, negative = inhibition) at 10uM” value was -9.19%.

As to `COc1cc(C(=O)NCC2CCCCC2)cc(OC)c1OC`, the “hERG current change (%, negative = inhibition) at 10uM” value is on record as -67.3%.

As to `Cl.N=C(c1cccc([N+](=O)[O-])c1)N1CCCCCC1`, the “hERG current change (%, negative = inhibition) at 10uM” value was 2.26%.

In the case of `CSc1ccc(CN2CCC(Cc3ccccc3)CC2)cc1`, the “hERG current change (%, negative = inhibition) at 10uM” value is -65.4%.

`COc1ccc2nc(C)cc(SCC(=O)N/N=C/c3c(OC)ccc4ccccc34)c2c1`: the “hERG current change (%, negative = inhibition) at 10uM” value was determined as 12.8%.

As for `CC(NC(=O)C(=O)NCCN1CCN(C(=O)c2ccccc2Br)CC1)c1ccccc1` (centres unmarked), the “hERG current change (%, negative = inhibition) at 10uM” value amounted to 6.37%.

On to `COc1ccc(OCC(O)CNC(=O)/C=C/c2cccc([N+](=O)[O-])c2)cc1` (centres unmarked), for which the “hERG current change (%, negative = inhibition) at 10uM” value was 17.6%.

Turning to `COc1ccc(NC(=O)Nc2ccc3nccnc3c2)cc1`, the “hERG current change (%, negative = inhibition) at 10uM” value is 2.71%.

With `Cc1ccc(C(=O)Nc2ccccc2N2CCCC2)cc1S(=O)(=O)N1CCOCC1`, the “hERG current change (%, negative = inhibition) at 10uM” value is recorded as -51.2%.

In the case of `O=C(NCN1C(=O)C2C3C=CC(C3)C2C1=O)Nc1ccccn1` (centres unmarked), the “hERG current change (%, negative = inhibition) at 10uM” value is on record as 9.67%.

As for `O=C(CCCOc1ccc(Cl)cc1Cl)NCCCn1ccnc1`, the “hERG current change (%, negative = inhibition) at 10uM” value was -62.5%.

On to `Cc1ccc2nc(N3CCN(C)CC3)c(C=O)c(=O)n2c1`, for which the “hERG current change (%, negative = inhibition) at 10uM” value is reported as 5.3%.

Consider `Cc1ccc(OCCn2cnc3c2c(=O)n(C)c(=O)n3C)cc1`, for which the “hERG current change (%, negative = inhibition) at 10uM” value is 20%.
